# From the supplement of paper PMC6522484
# ± gives the standard deviation of the averaged measurements.
# Columns and labels:
# DLD1 [1] = experiment: cell viability (CellTiter-Glo) relative to plate median (fraction of plate median); higher = more viable cells; settings: 5 µM; treatment time 24 h; reporter: 7TFP
# Outline: (§1)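 Library compounds, at a final 5 µM, stayed on reporter cells for 24 h. The cells were colorectal cancer lines stably transduced with lentiviral TCF/Wnt firefly luciferase reporters, seeded in 384-well plates 24 h before dosing. Firefly luciferase or CellTiterGlo luminescence from parallel plates was normalised to the plate median in webcellHTS2 (additive, no log transformation), and two independent replicates were averaged.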
# HCT116 = experiment: as above; settings: 5 µM; treatment time 24 h; reporter: TCF4/Wnt
# Outline: as §1
# SW480 [2] = experiment: as above; settings: 5 µM; treatment time 24 h; reporter: 7TFP
# Outline: as §1
# DLD1 [3] = experiment: TCF/Wnt firefly luciferase reporter signal relative to plate median (fraction of plate median); higher = higher Wnt reporter signal; settings: 5 µM; treatment time 24 h; reporter: 7TFP
# Outline: as §1
# SW480 [4] = experiment: as above; settings: 5 µM; treatment time 24 h; reporter: 7TFP
# Outline: as §1
Structure (SMILES),cell viability (DLD1 [1]),cell viability (HCT116),cell viability (SW480 [2]),TCF/Wnt firefly luciferase reporter signal (DLD1 [3]),TCF/Wnt firefly luciferase reporter signal (SW480 [4])
CC(=O)O[C@H]1CC[C@]2(C)C(C[C@@H](OC(C)=O)[C@]3(C)C4=CC(=O)O[C@H](c5ccoc5)[C@@]4(C)CCC23)C1(C)C (stereo partly drawn) [3-DEOXO-3beta-ACETOXYDEOXYDIHYDROGEDUNIN],1 ± 0.057,1.14 ± 0.19,0.982 ± 0.04,1.05 ± 0.021,0.864 ± 0.09
COc1ccc(C(C)=O)c(OC)c1,0.971 ± 0.056,0.963 ± 0.15,0.9765 ± 0.00071,0.864 ± 0.044,1.03 ± 0.16
Nc1ncnc2c1ncn2[C@@H]1O[C@H](COP(=O)(O)O)[C@@H](O)[C@H]1O,0.958 ± 0.025,0.983 ± 0.081,1.03 ± 0.059,1.09,0.974 ± 0.12
C[C@@H]1CCCCCCCCC[C@H](OC(=O)CCC(=O)O)C(=O)/C=C/C(=O)O1,1.03 ± 0.05,1.09 ± 0.11,1.02 ± 0.028,1.17 ± 0.05,1.09 ± 0.014
C[C@H]1COC2=C1C(=O)C(=O)c1c2ccc2c1CCCC2(C)C,1.15 ± 0.2,1.12 ± 0.042,1.08 ± 0.014,1.05 ± 0.096,0.906 ± 0.12
COc1cc2c(cc1-c1coc3c4c(c(OC)cc3c1=O)OC(C)(C)C=C4)OCO2,0.998 ± 0.017,1.06 ± 0.014,0.986 ± 0.018,0.892 ± 0.014,0.938 ± 0.0099
CCCCCC(=O)O[C@]1(C(C)=O)CC[C@H]2[C@@H]3CCC4=CC(=O)CC[C@]4(C)[C@H]3CC[C@@]21C,0.993 ± 0.0099,1.04 ± 0.057,0.972 ± 0.018,0.979 ± 0.087,1.04 ± 0.021
CC(C)C[C@@H]1NC(=O)[C@H](C)NC1=O [cyclo(alanylleucyl)],0.998 ± 0.046,1.02 ± 0.11,0.998 ± 0.045,0.994 ± 0.0028,0.987 ± 0.1
O=C(Nc1ccccc1)Nc1ccccc1,1.02 ± 0.13,0.996 ± 0.048,1.05 ± 0.092,1.2 ± 0.11,1.01 ± 0.04
CCOC(=O)c1c(C)cc(O)cc1O,1.11 ± 0.085,1.01 ± 0.09,1.07 ± 0.014,1.06 ± 0.14,1.08 ± 0.042
C[C@]12CC[C@@H]3c4ccc(O)cc4CC[C@H]3[C@@H]1C[C@@H](O)[C@@H]2O,1.03 ± 0.035,1.05 ± 0.057,1 ± 0.035,1.07 ± 0.085,1.16 ± 0.071
CC(=O)Nc1ccc(O)cc1,0.935 ± 0.028,0.948 ± 0.14,0.996 ± 0.02,0.923 ± 0.12,1.05 ± 0.071
CC(C)=CCc1c2c(c3occ(-c4ccc(O)c(O)c4)c(=O)c3c1O)C=CC(C)(C)O2,0.997 ± 0.033,1.04 ± 0.067,1.03 ± 0.028,0.996 ± 0.077,1.02 ± 0.021
COc1ccc2c(C)cc(=O)oc2c1,0.974 ± 0.027,0.962 ± 0.022,0.939 ± 0.0071,0.803 ± 0.14,0.869 ± 0.099
CC(C)(Oc1ccc(Cl)cc1)C(=O)O,1.04 ± 0.021,1.17 ± 0.057,1.035 ± 0.0071,1.07 ± 0.13,1.1 ± 0.057
C=C(C)[C@H]1COc2cc3oc(=O)ccc3cc2O1,1.1 ± 0.17,0.968 ± 0.026,1.09 ± 0.057,1.06 ± 0.092,1.1 ± 0.042
O=C1C=C2CC3(O)COc4cc(O)ccc4C3=C2C=C1O (stereo not given),1.02 ± 0.11,1.06 ± 0.12,0.98 ± 0.016,1.015 ± 0.0071,1.02
O=C1CCC(N2C(=O)c3ccccc3C2=O)C(=O)N1 (stereo not given),0.939 ± 0.1,0.972 ± 0.04,0.953 ± 0.03,1.23 ± 0.16,0.887 ± 0.018
Cc1cc(NC(=O)C2=C(O)c3ccccc3S(=O)(=O)N2C)no1,1.04 ± 0.064,0.88 ± 0.036,1.004 ± 0.0085,0.945 ± 0.15,0.993 ± 0.18
CNCCC(Oc1ccc(C(F)(F)F)cc1)c1ccccc1 (stereo not given),0.9505 ± 0.00071,0.952 ± 0.12,0.948 ± 0.069,1.2 ± 0.26,0.993 ± 0.052
CCCNCC(O)COc1ccccc1C(=O)CCc1ccccc1 (stereo not given),0.96 ± 0.085,1.07 ± 0.22,0.927 ± 0.033,1.06 ± 0.091,0.883 ± 0.12
O=c1[nH]c(=O)n([C@H]2C[C@H](O)[C@@H](CO)O2)cc1C(F)(F)F,1.07 ± 0.042,1.03 ± 0.05,1.03 ± 0.014,0.818 ± 0.16,0.886 ± 0.013
CC(C)c1c(O)ccc2c1CCC1[C@@](C)(C=O)CCC[C@]21C (stereo not given in full),1.03 ± 0.021,1.01 ± 0.031,0.965 ± 0.04,1.03 ± 0.014,1.08 ± 0.028
O=c1cc[nH]c(=S)[nH]1,1.03 ± 0.073,1.04 ± 0.061,0.956 ± 0.076,1.03 ± 0.014,1.02 ± 0.028
C[C@@H]1CC[C@]2(C(=O)O[C@@H]3O[C@H](CO)[C@@H](O)[C@H](O)[C@H]3O)CC[C@]3(C)C(=CC[C@@H]4[C@@]5(C)C[C@@H](O)[C@H](O)[C@@](C)(CO)[C@@H]5CC[C@]43C)[C@@H]2[C@]1(C)O [Nigaichigoside F1],1.17 ± 0.11,1.02 ± 0.072,1.05 ± 0.042,1.08 ± 0.028,1.06 ± 0.24
C=CCc1ccc(O)c(OC)c1,0.978 ± 0.013,1.07 ± 0.16,0.943 ± 0.063,1.06 ± 0.12,1.09 ± 0.078
N[C@H]1C(O)O[C@H](CO)[C@@H](O)[C@@H]1O (stereo not given in full),0.973 ± 0.037,0.993 ± 0.024,0.99 ± 0.013,1.12,1.06 ± 0.021
N=C1C=CC(=C(c2ccc(N)cc2)c2ccc(N)cc2)C=C1,0.908 ± 0.046,0.873 ± 0.0028,0.829 ± 0.053,0.923 ± 0.057,0.819 ± 0.14
O=C(O)CN(CCN(CC(=O)O)CC(=O)O)CC(=O)O.[Na+].[Na+].[Na+],0.914 ± 0.021,0.948 ± 0.088,1.01 ± 0.035,1.02 ± 0.12,1.11 ± 0.13
O=c1c(-c2ccc(O)cc2)coc2cc(O)ccc12,1.01,0.9665 ± 0.0021,0.902 ± 0.0042,0.978 ± 0.059,0.971 ± 0.025
